Assay outcomes (PubChem)
The list is not random: actives were taken first. Their share in the collection is about 1.6%.
KCNQ2 inh: inhibitors of rat KCNQ2 potassium channel; AID 2156; 310,000 tested, 1.1% active; CHO-K1 KCNQ2, FluxOR thallium flux, 20 min; active compounds read low; O88943; B-score at 10 µM;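 active means fluorescence ratio B-score at most minus 3 library SDs, with starting brightness B-score within 2 library SDs, cut at about -5.5 in these data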
KCNQ2 pot: KCNQ2 (rat) channel potentiation; O88943; AID 2239; CHO-K1 KCNQ2, FluxOR thallium flux fluorescence; active compounds read high; 310,000 tested, 0.54% active; B-score at 10 µM;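 active means fluorescence ratio B-score at least 3 SD of library B-scores, with initial fluorescence B-score within 3 of them, cut at about 5.3 in these data; same plate scores as AID 2156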;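 further: B-score of peak minus minimum over baseline fluorescence ratio after K+ and Tl+ stimulus; positive B-score means potentiation of KCNQ2 with more thallium influx and brighter signal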
Each line names hits and unclear results; the compound was inactive in the other large screens.

O=C1CCN(CCc2ccccc2)CCN1[C@H](CSc1ccccc1)c1ccccc1	none (no result: KCNQ2 pot)
Cc1ccc(C)c(C(=O)COC(=O)CN2C(=O)C3C4C=CC(C4)C3C2=O)c1 (stereo not given)	none (no result: KCNQ2 pot)
CCCC1S/C(=N/N=C/c2ccc(OC)cc2)N(Cc2ccccc2)C1=O (stereo not given)	KCNQ2 inh -6.15
CCOC(=O)C1(CC2CC2)CCN(C(=O)c2cc(C3CC3)nc3ccccc23)CC1	none (no result: KCNQ2 pot)
CN(C(=O)c1cccc(C(F)(F)F)c1)C1CCCc2ccccc21 (stereo not given)	KCNQ2 inh -5.8
COc1cccc(N2CCN(C(=O)c3cccc(N4C(=O)NC5CC4(C)Oc4c(OC)cccc45)c3)CC2)c1 (stereo not given)	none
CC(C)c1ccc(NC(=O)CSc2nc(=O)n(CCCN3CCOCC3)c3c2CCCC3)cc1	none (no result: KCNQ2 pot)
COc1ccc(COn2nnc3ccc(S(=O)(=O)N4CCOCC4)cc32)cc1F	none (no result: KCNQ2 pot)
COc1cccc(CN2CCN(C(=O)c3cc(-c4ccncc4)nc4ccc(C)cc34)CC2)c1	KCNQ2 inh -5.9
C=CCN(CC=C)C(=O)C(=O)c1ccn(-c2c(C)csc2C(=O)OC)c1	none (no result: KCNQ2 pot)
c1ccc(-c2nc3c4ccccc4ccn3c2CN2CCCCC2)cc1	KCNQ2 inh -5.6
O=C(COC(=O)Cc1ccc(Cl)cc1)Nc1ccc(OC(F)F)cc1	none (no result: KCNQ2 pot)
CS(=O)(=O)N(CC(=O)N1CCc2ccccc2C1)Cc1ccc(Cl)cc1	KCNQ2 inh -6
CC(=O)c1ccc2c(c1)C1C=CCC1C(c1cc3c(cc1Br)OCO3)N2 (stereo not given)	KCNQ2 inh -7.4
NS(=O)(=O)c1ccc(NCc2cc(Cl)ccc2OCc2ccc(F)cc2)cc1	KCNQ2 pot 7.67
O=C(NCC(c1cccs1)N1CCOCC1)c1ccccc1NS(=O)(=O)c1ccc(Cl)c([N+](=O)[O-])c1 (stereo not given)	KCNQ2 inh -6.24
Cc1ccc2[nH]c3c(c2c1)CCN1C(=O)OC(C)(C)C31C (stereo not given)	none
O=C(CCN1CCC(c2ccccc2)C1)c1ccc2c(c1)OCCO2 (stereo not given)	KCNQ2 inh -6.2
COc1ccccc1CNC(=O)Cc1c[nH]c2ccccc12	none (no result: KCNQ2 pot)
CCOc1ccc(C(=O)CCC(=O)N(CC)CC(=O)Nc2c(F)cccc2F)cc1	none
Nn1c(SCC(=O)Nc2nccs2)nnc1-c1ccccn1	none (no result: KCNQ2 pot)
CCCCCCCCC(=O)N/N=C/c1ccccn1	none
CC(C)CC(=O)NC(Nc1ccc([N+](=O)[O-])cc1)C(Cl)(Cl)Cl (stereo not given)	none
COc1ccccc1C(=O)NCC(=O)OCC(=O)Nc1ccc2[nH]c(=O)[nH]c2c1	none
Cc1ccc(Nc2nc(-c3ccccc3)cs2)nc1	none
Cc1ccccc1-n1cc(CNC(=O)CCc2nnc(CCc3ccccc3)o2)cn1	none (no result: KCNQ2 pot)
CCS(=O)(=O)c1nn2c(N)c(/C=C3/C=CC(=O)C(OC)=C3)c(=O)nc2s1	none (no result: KCNQ2 pot)
CCOC(=O)c1c(N)sc(C(=O)OC)c1C	none
CCC1(CC)C(=O)C2=C3C1[C@H](C(=O)OC)CC(C(=O)OC)C[C@H]3n1c(=O)n(C)c(=O)n1[C@H]2C (stereo not given in full)	KCNQ2 inh -7.48
Cc1onc(-c2ccccc2Cl)c1C(=O)Nc1ccc(N2CCOCC2)cc1	none (no result: KCNQ2 pot)
O=C1/C(=C/c2cccc3ccccc23)CCCc2ccccc21	KCNQ2 inh -6.64
Cc1ccc(-c2ccc(C(=O)NCc3ccccc3)o2)c2ccccc12	none (no result: KCNQ2 pot)
CC1(C)CC(NC(=O)c2cccc(Cl)c2)CC(C)(C)N1	none
O=C(CSc1ncnc2scc(-c3ccccc3)c12)N1CCN(c2ccccc2F)CC1	KCNQ2 inh -6.19
CCN(CC)CCNCc1cc(Cl)c(OCC(=O)Nc2ccccc2)c(OC)c1	none
O=C(NCc1ccccc1)C(c1ccccc1)N(Cc1cccs1)C(=O)c1cnccn1 (stereo not given)	none (no result: KCNQ2 pot)
COC(=O)c1sccc1NC(=O)CC1C(=O)NCCN1C(=O)c1ccc(F)cc1 (stereo not given)	none
Cc1ccc(-c2cc(C(=O)Nc3nccs3)c3ccccc3n2)c(C)c1	none (no result: KCNQ2 pot)
O=C(Nc1csnn1)c1csnn1	none (no result: KCNQ2 pot)
CC(=O)N1C(C(=O)O)Cc2c([nH]c3ccccc23)C1(C)C (stereo not given)	KCNQ2 pot 7.3
COc1ccc(C)cc1NC(=O)C1CCN(S(=O)(=O)c2ccc3c(c2)C(C)(C)C(=O)N3C)CC1	none (no result: KCNQ2 pot)
CCOC(=O)c1nn(-c2ccc(F)cc2)c(=O)cc1OCC(=O)N1CCN(c2ccccc2)CC1	none (no result: KCNQ2 pot)
CCN1CCN(C(=O)c2cc(-c3cccnc3)nc3ccc(Br)cc23)CC1	KCNQ2 inh -8.3
Cc1cccc(NC(=O)/C(C#N)=C\c2cccnc2)c1	KCNQ2 inh -6.5
COc1ccc(C(=O)N2CCC(C(=O)O)CC2)c2ccccc12	none
S=c1nc[nH]c2c1sc1nc(-c3ccccc3)c3c(c12)CCCC3	KCNQ2 pot 16
COc1cccc(C(=O)NCC2CCCN(C(=O)c3ccc(C=O)cc3)C2)c1OC (stereo not given)	none (no result: KCNQ2 pot)
Cc1ccc(C)c(S(=O)(=O)NCC(c2ccco2)N2CCc3ccccc3C2)c1 (stereo not given)	none (no result: KCNQ2 pot)
O=C(CSc1nnc(-c2cc3ccccc3cc2O)n1Cc1ccco1)c1ccc(F)cc1	KCNQ2 inh -5.9
COc1cc([N+](=O)[O-])ccc1NC(=O)NCC1CCN(Cc2ccc(Cl)cc2)CC1	KCNQ2 inh -6.1
CCC(C)c1ccc(C(C)NC(=S)NCc2ccc(F)cc2)cc1 (stereo not given)	none
